Results filed as inconclusive are left out. Where a call stands in place of a potency, no number is given. Active and inactive are the calls of the source. Calls follow the shape of the full dose curve; tested in HEK293 reporter line.
Test: qHTS for Inhibitors of the Functional Ribonucleoprotein Complex (vRNP) of Lassa (LASV) Arenavirus: LASV Primary Screen - GLuc reporter signal (AID 1347082); also: nearly all actives have a fitted effect of over 60% in size
Settings: LASV minigenome vRNP, Gaussia luciferase reporter; series mostly up to 57.5 µM

Structure (SMILES)	Potency
CC1(C)S[C@@H]2[C@H](NC(=O)Cc3ccccc3)C(=O)N2[C@H]1C(=O)O (tested in a mixture with another compound)	inactive
CCOc1ccc2ccccc2c1C(=O)N[C@@H]1C(=O)N2[C@@H]1SC(C)(C)[C@@H]2C(=O)O	inactive
O=C(O)c1cn(C2CC2)c2cc(N3CCNCC3)c(F)cc2c1=O	inactive
CN(C)CCC[C@@]1(c2ccc(F)cc2)OCc2cc(C#N)ccc21	inactive
Clc1ccc(C(c2ccccc2Cl)C(Cl)Cl)cc1 (stereo not drawn)	inactive
CN1CCc2cccc3c2[C@H]1Cc1ccc(O)c(O)c1-3	inactive
CCCNCC(O)COc1ccccc1C(=O)CCc1ccccc1 (stereo not drawn)	inactive
C[n+]1ccccc1/C=N/O	inactive
CC(C)(C#N)c1cc(Cn2cncn2)cc(C(C)(C)C#N)c1	inactive
Oc1cn2c(n1)Nc1ccc(Cl)c(Cl)c1C2	inactive
CNCC[C@@H](Oc1ccccc1C)c1ccccc1	inactive
NS(=O)(=O)c1cc2c(cc1Cl)NC=NS2(=O)=O	inactive
COc1cc2c(cc1OC)C(=O)C(CC1CCN(Cc3ccccc3)CC1)C2 (stereo not drawn)	inactive
O=C(CCCCCCC(=O)Nc1ccccc1)NO	inactive
Cc1ccc(S(=O)(=O)NC(=O)NN2CCCCCC2)cc1	inactive
O=c1n(CCCN2CCN(c3cccc(Cl)c3)CC2)nc2ccccn12	inactive
C[C@@H]1CC(=O)NN=C1c1ccc(NN=C(C#N)C#N)cc1	inactive
NC(=O)C(c1ccccc1)(c1ccccc1)[C@@H]1CCN(CCc2ccc3c(c2)CCO3)C1	inactive
CCCCCOC(=O)Nc1nc(=O)n([C@@H]2O[C@H](C)[C@@H](O)[C@H]2O)cc1F	inactive

Structure (SMILES)	Potency
C=C(c1ccc(C(=O)O)cc1)c1cc2c(cc1C)C(C)(C)CCC2(C)C	inactive
Cc1[nH]cnc1CN1CCc2c(c3ccccc3n2C)C1=O	inactive
O[C@@H](c1cc(C(F)(F)F)nc2c(C(F)(F)F)cccc12)[C@H]1CCCCN1	inactive
CC(C)Nc1cccnc1N1CCN(C(=O)c2cc3cc(NS(C)(=O)=O)ccc3[nH]2)CC1	inactive
NS(=O)(=O)Cc1noc2ccccc12	inactive
CNCCc1ccccn1	inactive
O=C(O)CCNC(=O)c1ccc(N=Nc2ccc(O)c(C(=O)O)c2)cc1	inactive
COc1ccccc1OCCNCC(O)COc1cccc2[nH]c3ccccc3c12 (stereo not drawn)	inactive
Clc1ccc2c(c1)C(N1CCNCC1)=Nc1ccccc1O2	inactive
CC/C=C(\C(=O)N[C@@H]1C(=O)N2C(C(=O)OCOC(=O)C(C)(C)C)=C(COC(N)=O)CS[C@H]12)c1csc(N)n1	inactive
COc1cc(Cc2cnc(N)nc2N)cc(OC)c1OC	inactive
Cc1cn([C@H]2C=C[C@@H](CO)O2)c(=O)[nH]c1=O	inactive
NNc1nncc2ccccc12	inactive
CCCCN1C[C@H](O)[C@@H](O)[C@H](O)[C@H]1CO	inactive
CC(C)NCC(O)c1ccc(O)c(O)c1 (stereo not drawn)	inactive
CN(C)CCOC(c1ccc(Cl)cc1)c1ccccn1 (stereo not drawn)	inactive
CCCCNC(=O)NS(=O)(=O)c1ccc(C)cc1	inactive
CC[N+](C)(C)c1cccc(O)c1	inactive
CC(C)C1CCC(C(=O)N[C@H](Cc2ccccc2)C(=O)O)CC1 (stereo partly drawn)	inactive

Source: PubChem BioAssay (NCATS)
